The record followed here is publication PMC8384837, “Expanding the binding specificity for RNA recognition by a PUF domain”.

Holding throughout (assay): yeast three-hybrid, YBZ-1, SC-Leu-His + 0.5 mM 3-AT, 4 days
Common to all, as to conditions: tags: N-Gal4 AD-HA kept; label: inside an RPR1-promoter hybrid RNA with tandem MS2 sites; ssRNA

One assay has as its target PUM1 PUF domain R5-RQG (Homo sapiens, UniProt Q14671 828-1176, C1007R;R1008Q;Q1011G). The method, boiled down:
(§1)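 Pumilio-1 PUF domain libraries, randomized at the three base-contacting residues of each repeat, were co-expressed with matching RNA elements from a centromeric plasmid in strain YBZ-1, which carries a LexA–MS2 coat fusion and a HIS3 reporter. Transformants grew for four days on SC-Leu (input) or on SC-Leu-His + 0.5 mM 3-AT (selection), and the repeat regions were PCR-amplified and Illumina-sequenced. The interaction score is the log change in variant frequency from input to selection. That logarithm is base 2, with a pseudocount of 1 where a variant was absent.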

For another assay, the target named is PUM1 PUF domain R4-SNG (Homo sapiens, UniProt Q14671 828-1176, N971S;H972N;Q975G). The gist of the method:
as §1

A further assay concerns the target PUM1 PUF domain R2-EWG (Homo sapiens, UniProt Q14671 828-1176, N899E;Y900W;Q903G). The method, boiled down:
as §1

The target in another assay is PUM1 PUF domain R8-RWI (Homo sapiens, UniProt Q14671 828-1176, N1122R;Y1123W;Q1126I). The gist of the method:
as §1

The next assay deals with PUM1 PUF domain R5-RLM (Homo sapiens, UniProt Q14671 828-1176, C1007R;R1008L;Q1011M). The gist of the method:
as §1

In the next assay the target is PUM1 PUF domain R3-KFN (Homo sapiens, UniProt Q14671 828-1176, C935K;R936F;Q939N). The method, boiled down:
as §1

Another assay has as its target PUM1 PUF domain R3-IFK (Homo sapiens, UniProt Q14671 828-1176, C935I;R936F;Q939K). The gist of the method:
as §1

For “GGCUAGAACUAGUGGAUCCCCCGGCGCCCGGCGGCUCGAGCCCGGGUAAGUGUGAAUAGUCUGCAUGCCGCCGGGCGCCAUGCCUGCAGGUCGACUCUAGAAAACAUG”, the binding signal with PUM1 PUF domain R5-RQG was 0.9 log2 enrichment (interaction score).
With “GGCUAGAACUAGUGGAUCCCCCGGCGCCCGGCGGCUCGAGCCCGGGUAAGUGUAUAUAGUCUGCAUGCCGCCGGGCGCCAUGCCUGCAGGUCGACUCUAGAAAACAUG”, the binding signal with PUM1 PUF domain R4-SNG was 3.22 log2 enrichment (interaction score).
“GGCUAGAACUAGUGGAUCCCCCGGCGCCCGGCGGCUCGAGCCCGGGUAAGUGUAAAAAGUCUGCAUGCCGCCGGGCGCCAUGCCUGCAGGUCGACUCUAGAAAACAUG”: in the assay with PUM1 PUF domain R2-EWG, the binding signal is 8.11 log2 enrichment (interaction score).
“GGCUAGAACUAGUGGAUCCCCCGGCGCCCGGCGGCUCGAGCCCGGGUAAGCGUAAAUAGUCUGCAUGCCGCCGGGCGCCAUGCCUGCAGGUCGACUCUAGAAAACAUG”: the binding signal with PUM1 PUF domain R8-RWI was 5.86 log2 enrichment (interaction score).
Regarding “GGCUAGAACUAGUGGAUCCCCCGGCGCCCGGCGGCUCGAGCCCGGGUAAGUGUUAAUAGUCUGCAUGCCGCCGGGCGCCAUGCCUGCAGGUCGACUCUAGAAAACAUG”, the binding signal is 2.52 log2 enrichment (interaction score) with PUM1 PUF domain R5-RLM and 5 log2 enrichment (interaction score) with PUM1 PUF domain R5-RQG.
Regarding “GGCUAGAACUAGUGGAUCCCCCGGCGCCCGGCGGCUCGAGCCCGGGUAAGUGUAAUUAGUCUGCAUGCCGCCGGGCGCCAUGCCUGCAGGUCGACUCUAGAAAACAUG”, the binding signal with PUM1 PUF domain R3-KFN is 3.99 log2 enrichment (interaction score); in the assay with PUM1 PUF domain R3-IFK, 2.58 log2 enrichment (interaction score).
